From PubChem BioAssay
CYP2C19 inh: inhibitors of human CYP2C19; P33261; CYP2C19 Supersomes, luciferin-H EGE luminescence, 30 min; inhibition, % at 5 µM; 21% of 96,000 active; AID 778;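 active = CYP2C19 inhibition above a set limit at 5 µM in the primary screen, cut at about 50% in these data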;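 also: plate controls were negative control wells for no effect and 2.5 mM tranylcypromine positive control for full effect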
CYP2C19 activ: cytochrome P450 2C19 (human) activation. P33261. AID 1025. 96,000 tested, under 10 active. recombinant CYP2C19, luciferin-H EGE luminescence; stronger effect = higher value; 0 = fully inhibited enzyme, 1 = untreated enzyme. activation factor at 5 µM;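 active = activation factor of at least 2 at 5 µM in the primary screen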;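 also: 0 = wells with 2.5 mM tranylcypromine and 1 = vehicle-only wells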
CYP2C9 act: increases human cytochrome P450 2C9 activity; AID 1024; P11712; activation factor at 5 µM; recombinant CYP2C9, luciferin-H conversion, luminescence; stronger effect = higher value; factor 1 = untreated enzyme, 0 = blocked; 1.4% of 96,000 active;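 active = activation factor of 2 or more for CYP2C9 at a 5 µM dose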;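 also: 0 = sulfaphenazole-blocked wells and 1 = vehicle-only wells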
CD11b adhes inh: blocks human CD11b/CD18 adhesion to fibrinogen. 0.54% of 93,000 active. AID 1497. P05107+P11215. K562 CD11b/CD18 adhesion to fibrinogen, ATPlite luminescence; Mn2+ added to activate the integrin. inhibition, % at 10 µM;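 active = primary inhibition of 50% or more at 10 µM, then 40% or more on retest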
Target sequence (P05107 whole entry, looked up, other chains not shown): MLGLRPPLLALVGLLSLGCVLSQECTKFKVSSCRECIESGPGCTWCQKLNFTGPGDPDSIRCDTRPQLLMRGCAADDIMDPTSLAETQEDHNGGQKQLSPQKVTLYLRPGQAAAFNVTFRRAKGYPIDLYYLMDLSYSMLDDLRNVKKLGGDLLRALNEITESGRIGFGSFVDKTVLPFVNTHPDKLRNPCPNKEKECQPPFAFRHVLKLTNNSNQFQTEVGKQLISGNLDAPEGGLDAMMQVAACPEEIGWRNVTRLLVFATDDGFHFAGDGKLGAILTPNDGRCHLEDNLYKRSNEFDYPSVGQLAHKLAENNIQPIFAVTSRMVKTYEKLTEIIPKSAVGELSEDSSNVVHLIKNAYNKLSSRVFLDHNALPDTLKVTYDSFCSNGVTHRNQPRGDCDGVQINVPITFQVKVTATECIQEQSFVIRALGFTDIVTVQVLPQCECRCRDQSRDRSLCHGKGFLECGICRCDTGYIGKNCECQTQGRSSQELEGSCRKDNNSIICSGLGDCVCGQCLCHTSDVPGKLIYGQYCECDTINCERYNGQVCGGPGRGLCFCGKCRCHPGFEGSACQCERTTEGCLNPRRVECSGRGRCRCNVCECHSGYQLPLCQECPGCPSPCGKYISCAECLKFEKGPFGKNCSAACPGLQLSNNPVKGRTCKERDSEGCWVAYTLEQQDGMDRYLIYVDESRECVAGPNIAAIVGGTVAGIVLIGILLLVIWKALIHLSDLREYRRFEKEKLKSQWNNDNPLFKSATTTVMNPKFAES
CYP2C9 inhib: human CYP2C9 inhibition; CYP2C9 Supersomes, luciferin-H conversion, luminescence; P11712; inhibition, % at 5 µM; 20% of 96,000 active;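 active = blocking of liver enzyme CYP2C9 beyond about 50% at 5 µM, limit read from the data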
CD11b adhes enh: CD11b/CD18-fibrinogen binding enhancement | activation, % at 10 µM | 0.07% of 93,000 active | P05107+P11215 | K562 CD11b/CD18 adhesion to fibrinogen, ATPlite luminescence;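 active = 10 µM primary screen giving 50% or more activity, confirmed by 40% or more on retest at that dose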
Numbers without * were called inactive; x = no result shown. Only some compounds are listed: those with a hit (about 28% of all), similar ones and a draw of the others.

SMILES	CYP2C19 inh	CYP2C19 activ	CYP2C9 act	CD11b adhes inh	CYP2C9 inhib	CD11b adhes enh
CCCCN(CC)C(=O)Cc1ccccc1OC	38	0.6	1.1	x	-11	x
Cc1cccc(Nc2nc(N3CCCC3)nc(N3CCCC3)n2)c1	5	0.9	0.8	-22	16	-1
Cc1cc(C(=O)COC(=O)c2n[nH]c3ccccc23)c(C)n1CC1CCCO1 (centres undefined)	33	0.7	1	37	-3	-4
CCCCOc1ccc(N2C(=O)CC(N(O)c3ccccc3)C2=O)cc1 (centres undefined)	-12	1.1	1.1	1	-5	0
Cn1c(C(=O)N2CCN(c3ncccn3)CC2)cc2c(=O)n(C)c3ccccc3c21	17	0.8	0.1	2	93*	-4
CN1CCN(C(=O)c2ccc3c(=O)n4c(nc3c2)CCCCC4)CC1	-4	1	1	x	-4	x
O=C(CN(c1ccccc1)S(=O)(=O)c1ccccc1)Nc1ccccc1C(=O)NCc1ccco1	x	x	x	-9	x	-2
O=C(CSc1nnc(COc2cccc3ccccc23)o1)N1c2ccccc2CCc2ccccc21	22	0.8	0.5	-1	54*	-7
Cc1ccc(SCCC(=O)N2CCCC2)cc1	90*	0.1	0.5	-14	49	0
COc1ccccc1N(CC(=O)Nc1cccnc1)S(C)(=O)=O	68*	0.3	0.7	-16	31	-5
O=C(NC1(C(F)(F)F)NC(=O)N(C2CCCC2)C1=O)C1CC1 (centres undefined)	4	1	1.1	-50	-8	-5
Cc1c(O)ccc2c3c(c(=O)oc12)CCCC3	69*	0.3	3*	-2	-199	-3
CC1=C(C(=O)Nc2ccccc2)C2(CCCCC2)C(C#N)=C(S)N1	68*	0.3	0.2	-32	84*	2
CCOc1ccc2nc(NC(=O)c3ccc(OCC4CCCO4)cc3)sc2c1 (centres undefined)	x	x	x	4	x	1
CCN(CC)CCNC(=O)c1cn(C)c2ccc(S(=O)(=O)N(C)C3CCCCC3)cc2c1=O	-2	1	1	-2	-3	1
CCCCc1nn(-c2cc(Cl)ccc2OC)c2c1C(=O)CC(C)(C)C2	44	0.6	0.4	-4	56*	-8
CCCCOC(=O)Nc1nc(C)c(C(=O)OCC)s1	40	0.6	0.7	-1	29	-1
CCCCn1c(SCC2CCCO2)nc2cc(S(N)(=O)=O)ccc21 (centres undefined)	16	0.8	0.6	5	37	4
CCOc1ccccc1NC(=O)CCC(=O)Nc1ccccc1OCC	47	0.5	2.7*	34	-166	-5
O=C(O)CC1SC(=Nc2ccccc2)N(c2ccccc2)C1=O (centres undefined)	-1	1	1.2	-7	-17	-6
O=S(=O)(c1ccccc1)N1N=C(c2cccs2)CC1c1ccc(Br)cc1 (centres undefined)	21	0.8	0.5	x	52*	x
O=C(N/C=C\c1ccccc1)NCc1ccc(Cl)cc1Cl	27	0.7	0.8	12	20	0
COc1ccc(NC(=O)CN(c2cc(C)cc(C)c2)S(=O)(=O)c2c(C)n[nH]c2C)cc1	14	0.9	0.3	0	69*	1
COc1ccc(C(=O)N2CCCC(c3nc(-c4cccs4)no3)C2)cc1OC (centres undefined)	55*	0.5	1	4	4	3
COc1ccccc1-c1cc(C(=O)NCCc2ccccc2)no1	25	0.7	3.7*	4	-268	-10
SMILES	CYP2C19 inh	CYP2C19 activ	CYP2C9 act	CD11b adhes inh	CYP2C9 inhib	CD11b adhes enh
COc1ccccc1C(=O)N/C(N)=N/c1nc2ccccc2o1	6	0.9	1	-2	1	15
COC(=O)c1cn(CC(=O)NC2CCCCC2)c2ccccc12	9	0.9	0.9	13	8	-2
COc1ccc(C(c2nnnn2C2CCCC2)N2CCC(C(N)=O)CC2)c(OC)c1 (centres undefined)	6	0.9	1	-11	4	1
O=c1ccc(NS(=O)(=O)c2ccccc2)cn1Cc1ccc(Cl)c(Cl)c1	98*	0	0.2	x	79*	x
NNS(=O)(=O)c1ccc(Cc2ncc(C(F)(F)F)cc2Cl)s1	70*	0.3	0.7	-1	30	-2
O=c1ccnc(SCc2ccccc2Cl)[nH]1	-2	1	0.4	7	60*	-1
Cc1ccc(Sc2ncccc2COC(=O)Nc2c(C)cccc2C)cc1	20	0.8	0.7	-7	27	-3
Cc1ccc(CSC2=Nc3ccccc3C3=NC(CC(=O)NCc4ccco4)C(=O)N23)cc1 (centres undefined)	11	0.9	0.2	-1	79*	90
N#CCCS(=O)(=O)c1nnnn1-c1ccccc1	-2	1	1.1	8	-9	-6
Cc1cccc(OCCNc2nc3c(c(=O)n(C)c(=O)n3C)n2C)c1	17	0.8	0.7	x	29	x
CC1(c2ccc(Cl)cc2)NC(=O)N(CC(=O)N2CCCC2)C1=O (centres undefined)	-5	1.1	1.2	-3	-18	0
COCCn1c(SCc2nc(N)nc(Nc3ccccc3C)n2)nc2ccccc2c1=O	50	0.5	0.3	x	71*	x
CCN(CC)S(=O)(=O)c1cccc(C(=O)OCC(=O)Nc2ccccc2OC(F)F)c1	84*	0.2	0.1	5	88*	-2
CC(=O)[C@H]1[C@H](c2cccc(Cl)c2)C(C#N)(C#N)[C@@H]2c3ccccc3C=CN21	x	x	x	13	x	10
CCOC(=O)N1CCC(n2c(SCC(=O)NCCC3=CCCCC3)nc3ccccc3c2=O)CC1	58*	0.4	0.3	5	68*	0
Cn1cc(C(=O)N2CCN(C(=O)c3ccco3)CC2)c2c3ccccc3n(C)c2c1=O	-11	1.1	0.9	6	8	-5
CCOC(=O)c1ccc(NC(=O)C(=O)NCC2CCCO2)cc1 (centres undefined)	18	0.8	0.8	5	16	0
C=C(Cl)COc1ccc2c(CCC)cc(=O)oc2c1	23	0.8	0.7	-6	27	0
CCOC(=O)CC(=O)CSc1nc(-c2cccnc2)cc(C)c1C#N	35	0.6	0.2	x	81*	x
Cc1cc(C)cc(-n2ccnc2SCC(=O)Nc2ccc3c(c2)OCCO3)c1	23	0.8	0.6	x	42	x
COc1ccc(C2CC(c3ccc(OC)cc3)n3nc(NC(=O)c4ccco4)nc3N2)cc1 (centres undefined)	9	0.9	0.9	-10	11	1
COc1ccc(OC)c(S(=O)(=O)Nc2ccc(O)c3ccccc23)c1	76*	0.2	0.2	94	84*	2
COc1ccc(C(=O)n2c(-c3ccco3)nc3ccccc32)cc1	54*	0.5	0.4	28	61*	-4
COc1ccc(S(=O)(=O)N2CCCC(C(=O)N3CCOCC3)C2)cc1C (centres undefined)	36	0.6	2.2*	-2	-116	10
C=CCOC(=O)C1=C(C)Nc2nc3ccccc3n2C1c1ccncc1 (centres undefined)	62*	0.4	0.4	-4	58*	-3
